This note sets out measurements from PubChem BioAssay AID1645855 (Buhrlage Lab, Dana-Farber Cancer Institute and Novartis …, 2021).

Among all 47,000 compounds or so, about 3,100 (6.6%) were called active. Shown is part of a subset that was picked to be rich in actives. A number with no mark means an inactive call. Rule as the data show it: active = inhibition above about 30%; inactive = the rest.

The target in this assay is Ubiquitin carboxyl-terminal hydrolase 17-like protein 5 (Homo sapiens) (UniProt A8MUK1). In words: blocks human USP17 ubiquitin-rhodamine cleavage (AID 1645855). As to conditions: purified USP17, Ub-rhodamine cleavage fluorescence, 3 h; at 50 µM; active compounds read high.
Sequence of Ubiquitin carboxyl-terminal hydrolase 17-like protein 5 (Homo sapiens) (A8MUK1 whole entry, looked up): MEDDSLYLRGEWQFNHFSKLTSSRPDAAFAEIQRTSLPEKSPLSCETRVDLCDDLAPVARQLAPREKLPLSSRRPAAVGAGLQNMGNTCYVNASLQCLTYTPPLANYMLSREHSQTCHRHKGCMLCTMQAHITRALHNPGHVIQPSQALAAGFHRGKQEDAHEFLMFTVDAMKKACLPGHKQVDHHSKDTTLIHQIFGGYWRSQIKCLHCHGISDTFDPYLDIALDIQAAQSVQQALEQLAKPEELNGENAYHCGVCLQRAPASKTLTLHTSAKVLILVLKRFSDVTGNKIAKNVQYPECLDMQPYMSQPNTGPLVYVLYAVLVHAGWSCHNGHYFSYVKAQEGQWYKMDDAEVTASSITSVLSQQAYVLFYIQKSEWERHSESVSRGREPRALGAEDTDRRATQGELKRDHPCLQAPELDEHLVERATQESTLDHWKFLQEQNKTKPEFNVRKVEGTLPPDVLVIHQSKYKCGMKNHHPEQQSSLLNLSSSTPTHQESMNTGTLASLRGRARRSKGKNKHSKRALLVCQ
As for `O=C(Nc1ccc(F)cc1F)c1cnn2c3c(cnc12)CCCCC3`, the inhibition was -3.64%.
On to `Cc1cc(=O)n(CC(=O)NCc2ccccc2Cl)c(N2CCCC2)n1`, for which the inhibition was -2.72%.
As for `Cc1ccccc1NS(=O)(=O)c1cc2c(cc1Cl)NC(=O)CO2`, the inhibition is 11.5%.
The same measure for `Cc1nc(SCC(=O)Nc2cc(Cl)cc(Cl)c2)c2oc3ccccc3c2n1`: -0.843%.
The same measure for `O=C(CNC(c1ccccc1)c1ccccc1)Nc1ccc(F)cc1`: 3.76%.
On to `O=C(c1sc2cnccc2c1-n1cccc1)N1CCc2ccccc2C1`, for which the inhibition was 8.13%.
As for `O=c1[nH]c(-c2ccccn2)nc2c1CCN(Cc1cnn(-c3ccc(F)cc3)c1)C2`, the inhibition is 43.5% (active).
Turning to `O=c1c2[nH]c3ccc(F)cc3c2ncn1CCN1CCCC1`, the inhibition is 6.33%.
Turning to `CSc1cccc(NC(=O)CCc2ccc3nc[nH]c3c2)c1`, the inhibition was -17.1%.
Turning to `CN(CCc1ccccc1)c1nccc(N2CCN(C(=O)c3csc(-c4cccnc4)n3)CC2)n1`, the inhibition was 19.2%.
Take `Cc1cc(C)n(-c2ccc(C(=O)Nc3ccccc3C(C)C)nn2)n1`: the inhibition is 29.7%.
Take `O=C(Nc1ccccc1F)C1CCCN(c2nnc3ccccn23)C1` (stereo not given): the inhibition is 4.67%.
In the case of `COCCn1c(=O)[nH]c2cc(C(=O)N3CCC(Cc4ccccc4)CC3)ccc2c1=O`, the inhibition is 2.53%.
For `Cc1cccc(OCCCC(=O)Nc2sc3c(c2C(N)=O)CCCC3)c1C`, the inhibition was -11%.
Consider `O=S(=O)(NCc1nc2cccnc2n1C1CC1)c1ccccc1F`, for which the inhibition is 9.68%.
Consider `C=C1CCC2[C@](C)(CCC[C@]2(C)C(=O)OC)[C@H]1CCc1ccoc1CNCC(=O)O` (stereo not given in full), for which the inhibition was 28%.
As for `Cc1cccc(NC(=O)c2csc(-c3cn(C)c4ncccc34)n2)c1`, the figure is 2.63%; as for `N#Cc1ccccc1OCC(=O)Nc1ccc(-c2cn3ccsc3n2)cc1`, 46.9% (active).
As to `Nc1nc(COC(=O)c2ccoc2)nc(Nc2ccccc2)n1`, the inhibition was -3.92%.
As for `CCCC(=O)N1CCC(c2cc(=O)[nH]c(-c3ccccn3)n2)C1` (stereo not given), the inhibition was -51.9%.
In the case of `CC(=O)O[C@H]1CC[C@@]2(C)C(CC[C@]3(C)C2CCC2[C@@]4(C)CC[C@H](C(C)(C)O)C4C[C@H](O)[C@]23C)C1(C)C` (stereo not given in full), the inhibition was 0.105%.
On to `O=C(NCCc1ccccc1)N1CC[C@@H]2CN(Cc3cccnc3)S(=O)(=O)[C@@H]2CC1`, for which the inhibition is -8.52%.
Take `Cc1ccc2occ(CC(=O)Nc3sc4c(c3C(=O)NCc3cccnc3)CCCC4)c2c1`: the inhibition was 33.6% (active).
Take `O=C(CSc1ncnc2c1oc1ccccc12)NC1CCCC1`: the inhibition was 61.3% (active).
For the molecule `COc1cccc(-c2ocnc2C(=O)NCc2ccc(OC)c(OC)c2)c1`, the inhibition was -10.8%.
With `CNc1cnc(CC2CCCN(C(=O)c3scnc3C)CC2)cn1` (stereo not given), the inhibition is -9.92%.
Consider `CC1(C(=O)NCc2cccc(Cl)c2)Oc2cccnc2NC1=O` (stereo not given), for which the inhibition was -7.83%.
Turning to `N#Cc1ccc(Oc2ncnc3ccccc23)cc1`, the inhibition was 4.86%.
For `CCC(=O)c1ccc(OCC(=O)Nc2ccc3nc(C)sc3c2)cc1`, the inhibition was 5.34%.
Turning to `O=C(Nc1ccccc1[N+](=O)[O-])N1CCN(c2ccc3nnc(-c4ccccc4)n3n2)CC1`, the inhibition was 12.5%.
`CC(C)N1CCN(C(=O)Cn2c(=O)n(-c3ccccc3)c3ncccc32)CC1`: the inhibition was -9.73%.
Regarding `COc1ccc2c(Sc3ccccc3)c(C(=O)NCc3ccc4c(c3)OCO4)[nH]c2c1`, the inhibition was -5.49%.
Turning to `COc1cc(OC)cc(-c2nnc(NC(=O)c3ccc([N+](=O)[O-])o3)o2)c1`, the inhibition is 51.3% (active).
Turning to `O=C(O)c1ccc(-n2cc(-c3cnccn3)cn2)cc1`, the inhibition was 1.05%.
The same measure for `COc1ccc(NC(=O)c2c(N3CCCC3=O)c3cc(F)ccc3n2C)cc1Cl`: -15.2%; for `CC(C)c1nnc(NC(=O)C2CC(=O)N(CCc3ccc(F)cc3)C2)s1` (stereo not given): 5.74%; for `CCOC(=O)c1c(NC(=O)CNc2cc(C)ccc2C)sc(Cc2ccc3c(c2)OCO3)c1C`: 5.67%.
Turning to `CC(C)n1cnc(-c2cc(C(=O)NC3CC3)c3ccccn23)c1`, the inhibition is -51.2%.
Consider `CN1CCCN(c2nc(-c3cccnc3)nc3ccccc23)CC1`, for which the inhibition was -19%.
Regarding `C[C@]12C(=O)N(c3cccc(C(=O)NCCN4CCOCC4)c3)C(=O)N1CCc1c2[nH]c2ccccc12`, the inhibition was -24.6%.
Consider `COc1cccc([C@@H]2C[C@]3(C)NC(=O)CCCC[C@@H]3N2C(=O)c2cnn(C)c2)c1`, for which the inhibition is -8.06%.
`Cc1ccc(Cn2cc(C(=O)O)c(S(=O)(=O)N3CCOCC3)n2)cc1`: the inhibition was -22.5%.
As for `COc1cccc(-n2nnc(-c3nnc(-c4ccccc4)o3)c2C)c1`, the figure is 54.7% (active); as for `Cc1ccc(CS(=O)(=O)c2cn(CC(=O)N3CCCCC3)c3ccccc23)cc1`, -20.5%.
Take `Cc1cc(C)nc(N(C(=O)C2CC2)c2ccc(OC(F)(F)F)cc2)n1`: the inhibition is 1.83%.
Take `COCCCNC(=O)[C@H](Cc1ccccc1)NC(=O)N1CCn2c1nc1ccccc12`: the inhibition was -0.405%.
As for `O=C(Nc1cccc2ccccc12)N1CCN(Cc2ccc3c(c2)OCO3)CC1`, the figure is 41% (active); as for `N#Cc1cccc(NC(=O)C2Cc3ccccc3CN2C(=O)c2ccccc2)c1` (stereo not given), -4.46%; as for `Cc1ccc(N2CC(c3nnc(NC(=O)CCCc4ccccc4)s3)CC2=O)cc1` (stereo not given), -6.98%.
Turning to `Cc1cccc(CNC(=O)C2CCCN(S(=O)(=O)Cc3ccc(F)cc3)C2)c1` (stereo not given), the inhibition is 56.7% (active).
Turning to `COC(=O)c1ccc(NC(=O)CSc2nnc(C(C)Oc3ccccc3)n2C)cc1` (stereo not given), the inhibition is 5.22%.
In the case of `Cc1nc2cc(C(=O)NCc3ccccn3)ccc2n1-c1cccc(F)c1`, the inhibition is 0.0347%.
For the molecule `CCC1(c2ccccc2)NC(=O)N(CC(=O)Nc2ccc(C)c([N+](=O)[O-])c2)C1=O` (stereo not given), the inhibition was -6.64%.
Consider `CCc1nc(SCC(=O)Nc2cc(Cl)ccc2Cl)c2oc3ccccc3c2n1`, for which the inhibition was 20.6%.
On to `CSc1ncnc2c1sc1nc(-c3ccccc3)c3c(c12)CC(C)(C)OC3`, for which the inhibition was 3.2%.
Turning to `COc1ccc(-c2cc(=O)oc3c(C)c(OCc4ccccc4F)ccc23)cc1`, the inhibition is 49.1% (active).
`O=C(Nc1ccc2cn[nH]c2c1)c1cnn(-c2ccccc2)n1`: the inhibition is 38.2% (active).
With `COCCN1C[C@@]23CN(C(=O)NCc4ccccc4)C[C@@H](C[C@@H]2S1(=O)=O)O3`, the inhibition is 12.1%.
Consider `Cc1sc(NC(=O)CCc2ccccc2)nc1-c1ccc2c(c1)N(C)C(=O)CO2`, for which the inhibition is -15.7%.
Consider `O=C(NCC(c1ccccc1)N1CCCCC1)c1cc(-c2cccs2)on1` (stereo not given), for which the inhibition was -11.5%.
`Cn1c(CCN2CCCC2)nc2cc(NS(=O)(=O)c3ccccc3)ccc21`: the inhibition is 60.7% (active).
Take `COc1ccc(CCNc2ncnc3c2cnn3Cc2ccccc2)cc1OC`: the inhibition is -18.7%.
Consider `O=C1N[C@H]2OCCC[C@H]2[C@H](c2ccccc2C(=O)O)N1`, for which the inhibition is -6.46%.
In the case of `O=C(Cc1ccccc1)Nc1ccc(-c2nc3cnccc3o2)c(O)c1`, the inhibition is 63.3% (active).
In the case of `CC1Oc2ccc(NC(=O)c3ccc4c(c3)CCC4)cc2NC1=O` (stereo not given), the inhibition was -11%.
Turning to `COc1ccc(CCNC(=O)CSc2cn(CCNC(=O)c3ccccc3C)c3ccccc23)cc1OC`, the inhibition is 18.8%.
As for `CC(=O)CSc1nnc(-c2ccccc2Br)o1`, the figure is 2.6%; as for `Cc1ccc(Nc2nc(C(=O)NCCN3CCCCC3C)cc3occc23)cc1Cl` (stereo not given), -11.2%; as for `CN(C)CCO[C@H]1CN(C(=O)c2cccnc2)[C@@H]2CCCO[C@H]12`, -13.9%.
With `CCC(=O)Nc1nc2cc(NC(=O)c3ccc(OC)cc3)ccc2s1`, the inhibition is 30.9% (active).
As to `Fc1ccc(-n2cc(-c3ccccc3)c3c(NCc4ccco4)ncnc32)cc1`, the inhibition is -3.63%.
As for `COc1ccc(C(=O)O)cc1S(=O)(=O)Nc1ccc(-c2ccccc2)cc1`, the inhibition is -9.74%.
Regarding `COc1ccc(-c2nc(-c3nnn(Cc4cccc(F)c4)c3C)no2)cc1`, the inhibition is -0.491%.
The same measure for `O=C(c1ccc(F)cc1)N1CCCC(c2nc(-c3ccccc3)no2)C1` (stereo not given): 11.7%; for `COc1cc2c(c(OC)c1OC)-c1ccc(NCCc3ccc(S(N)(=O)=O)cc3)c(=O)cc1[C@@H](NC(C)=O)CC2`: -68.9%.
As for `COc1ccc(CCNC(=O)c2ccc3ccccc3c2)cc1OC`, the inhibition is -2.29%.
Regarding `COc1cccc(C(=O)NCc2ccc(-c3nc4cnccc4o3)cc2)c1`, the inhibition was 25.2%.
`Cc1sc(NC(=O)c2ccc(S(=O)(=O)N(C)CC3CCCO3)cc2)c(C(N)=O)c1C` (stereo not given): the inhibition was 40.5% (active).
For the molecule `C#CCOc1ccc(CN2CCc3nc(-c4cccnc4)[nH]c(=O)c3C2)cc1OC`, the inhibition was -0.00604%.
On to `NC(=O)c1ccc(NC(=O)Cc2cc(-c3ccc(Cl)cc3)on2)cc1`, for which the inhibition was 58.4% (active).
Turning to `Cc1ccc(-c2n[nH]c3c2CN(S(=O)(=O)C2CC2)CC3)cc1`, the inhibition is -2.42%.
With `O=C(c1ccc(Br)o1)N(Cc1cccc(F)c1)c1ccccn1`, the inhibition is 12.8%.
With `COc1cccc(CNS(=O)(=O)c2cc3[nH]c4c(c3cc2C)C(=O)CCC4)c1`, the inhibition was -25.1%.
The same measure for `c1cc(CNCc2ccc3c(c2)OCO3)ccn1`: 0.475%; for `O=C(NCCC1=CCCCC1)c1ccc(-c2noc(-c3ccccc3)n2)s1`: 2.81%.
